In the supplement of paper PMC11732987, “Enantioselective OTUD7B fragment discovery through chemoproteomics screening and high-throughput optimisation” (Communications Chemistry, 2025):

Tests used:
Test in all cases: log2 ratio of Biotin-Ahx-Ub-VS probe labelling (fragment/DMSO); higher = less target engagement (more negative = stronger competition), active = hit call of the paper (q ≤ 0.05, log2 ratio ≤ -1)
Details in all cases: compound concentration: 200 uM; treatment time: 3 h
[1] = molecular target: USP9X (UniProt Q93008)
Outline: (§1)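 HEK293T lysate (495 µg per sample, in Tris/CHAPS/IGEPAL buffer with protease inhibitors) was treated in triplicate with fragment at 200 µM or with DMSO for 3 h. It was then treated with Biotin-Ahx-Ub-VS (0.5 µM final) for 1 h. Labelled DUBs were NeutrAvidin-enriched, digested with LysC and trypsin, and run by diaPASEF LC-MS/MS. Spectronaut label-free quantities were global-median-normalised. Values are average log2 ratios fragment/DMSO by unpaired t-test, using proteins with ≥2 unique peptides.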

[2] = molecular target: UniProt O00487
Outline: as §1

[3] = molecular target: UniProt O00507
Outline: as §1

[4] = molecular target: UniProt P51784
Outline: as §1

[5] = molecular target: T1, UniProt Q5T2D3
T1 sequence (whole entry): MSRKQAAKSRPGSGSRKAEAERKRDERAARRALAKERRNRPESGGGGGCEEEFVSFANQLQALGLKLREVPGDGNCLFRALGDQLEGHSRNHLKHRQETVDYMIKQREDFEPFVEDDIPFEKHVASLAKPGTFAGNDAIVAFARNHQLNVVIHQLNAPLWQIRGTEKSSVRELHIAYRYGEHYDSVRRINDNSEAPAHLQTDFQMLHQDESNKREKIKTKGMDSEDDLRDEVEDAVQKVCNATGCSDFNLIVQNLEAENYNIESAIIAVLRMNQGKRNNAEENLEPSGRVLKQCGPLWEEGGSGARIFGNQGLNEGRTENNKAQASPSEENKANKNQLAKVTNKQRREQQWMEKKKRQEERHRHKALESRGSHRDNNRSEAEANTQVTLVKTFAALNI
Outline: as §1

[6] = molecular target: T2, UniProt Q8TE49
T2 sequence (whole entry): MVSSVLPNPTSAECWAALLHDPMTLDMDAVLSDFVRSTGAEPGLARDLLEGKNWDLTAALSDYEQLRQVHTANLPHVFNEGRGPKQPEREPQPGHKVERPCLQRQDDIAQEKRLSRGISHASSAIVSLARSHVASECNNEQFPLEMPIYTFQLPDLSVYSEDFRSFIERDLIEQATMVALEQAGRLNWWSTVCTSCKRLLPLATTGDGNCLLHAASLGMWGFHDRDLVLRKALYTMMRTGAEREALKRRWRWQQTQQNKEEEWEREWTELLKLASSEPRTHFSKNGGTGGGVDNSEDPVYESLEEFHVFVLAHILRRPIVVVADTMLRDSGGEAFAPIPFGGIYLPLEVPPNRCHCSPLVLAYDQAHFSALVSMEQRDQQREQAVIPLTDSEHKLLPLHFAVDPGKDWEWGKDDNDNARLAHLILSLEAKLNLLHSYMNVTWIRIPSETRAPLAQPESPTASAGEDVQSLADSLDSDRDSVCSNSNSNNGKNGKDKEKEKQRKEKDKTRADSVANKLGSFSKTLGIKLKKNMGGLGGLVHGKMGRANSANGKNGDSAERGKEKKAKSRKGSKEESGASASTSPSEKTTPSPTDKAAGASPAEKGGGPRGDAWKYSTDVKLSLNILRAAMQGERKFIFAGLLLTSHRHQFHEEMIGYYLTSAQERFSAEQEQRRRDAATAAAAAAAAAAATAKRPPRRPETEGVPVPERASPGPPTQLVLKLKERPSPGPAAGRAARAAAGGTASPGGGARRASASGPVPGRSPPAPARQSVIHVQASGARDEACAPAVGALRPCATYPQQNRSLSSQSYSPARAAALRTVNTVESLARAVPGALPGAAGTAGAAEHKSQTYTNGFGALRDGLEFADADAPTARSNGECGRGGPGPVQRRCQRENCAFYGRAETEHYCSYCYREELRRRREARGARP
Outline: as §1

[7] = molecular target: T3, UniProt Q9P2H5
T3 sequence (whole entry): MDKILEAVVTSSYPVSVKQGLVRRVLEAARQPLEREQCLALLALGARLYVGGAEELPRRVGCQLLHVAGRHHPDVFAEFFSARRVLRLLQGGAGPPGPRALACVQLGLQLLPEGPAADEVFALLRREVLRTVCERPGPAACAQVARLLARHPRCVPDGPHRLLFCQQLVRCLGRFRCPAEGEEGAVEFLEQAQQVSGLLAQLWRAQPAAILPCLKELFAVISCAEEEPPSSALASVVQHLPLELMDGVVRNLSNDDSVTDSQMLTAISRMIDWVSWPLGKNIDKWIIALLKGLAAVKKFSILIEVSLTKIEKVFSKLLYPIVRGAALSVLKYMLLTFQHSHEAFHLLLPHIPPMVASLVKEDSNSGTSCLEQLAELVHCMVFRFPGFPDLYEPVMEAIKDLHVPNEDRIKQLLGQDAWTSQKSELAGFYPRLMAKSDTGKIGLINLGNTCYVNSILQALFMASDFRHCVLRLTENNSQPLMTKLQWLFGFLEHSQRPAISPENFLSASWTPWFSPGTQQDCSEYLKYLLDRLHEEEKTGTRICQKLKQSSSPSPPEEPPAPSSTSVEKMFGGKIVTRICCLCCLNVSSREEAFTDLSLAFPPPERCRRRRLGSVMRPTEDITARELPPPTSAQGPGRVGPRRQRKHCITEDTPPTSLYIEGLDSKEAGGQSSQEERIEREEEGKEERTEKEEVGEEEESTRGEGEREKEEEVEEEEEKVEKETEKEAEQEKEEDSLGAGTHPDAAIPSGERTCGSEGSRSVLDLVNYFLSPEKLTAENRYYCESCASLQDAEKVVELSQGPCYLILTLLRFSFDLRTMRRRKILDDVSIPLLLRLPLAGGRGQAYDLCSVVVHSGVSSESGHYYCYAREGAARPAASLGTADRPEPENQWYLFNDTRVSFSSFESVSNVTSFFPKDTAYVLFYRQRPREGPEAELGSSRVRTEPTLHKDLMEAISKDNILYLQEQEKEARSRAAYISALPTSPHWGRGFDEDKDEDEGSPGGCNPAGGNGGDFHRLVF
Outline: as §1

[8] = molecular target: T4, UniProt Q9UGI0
T4 sequence (whole entry): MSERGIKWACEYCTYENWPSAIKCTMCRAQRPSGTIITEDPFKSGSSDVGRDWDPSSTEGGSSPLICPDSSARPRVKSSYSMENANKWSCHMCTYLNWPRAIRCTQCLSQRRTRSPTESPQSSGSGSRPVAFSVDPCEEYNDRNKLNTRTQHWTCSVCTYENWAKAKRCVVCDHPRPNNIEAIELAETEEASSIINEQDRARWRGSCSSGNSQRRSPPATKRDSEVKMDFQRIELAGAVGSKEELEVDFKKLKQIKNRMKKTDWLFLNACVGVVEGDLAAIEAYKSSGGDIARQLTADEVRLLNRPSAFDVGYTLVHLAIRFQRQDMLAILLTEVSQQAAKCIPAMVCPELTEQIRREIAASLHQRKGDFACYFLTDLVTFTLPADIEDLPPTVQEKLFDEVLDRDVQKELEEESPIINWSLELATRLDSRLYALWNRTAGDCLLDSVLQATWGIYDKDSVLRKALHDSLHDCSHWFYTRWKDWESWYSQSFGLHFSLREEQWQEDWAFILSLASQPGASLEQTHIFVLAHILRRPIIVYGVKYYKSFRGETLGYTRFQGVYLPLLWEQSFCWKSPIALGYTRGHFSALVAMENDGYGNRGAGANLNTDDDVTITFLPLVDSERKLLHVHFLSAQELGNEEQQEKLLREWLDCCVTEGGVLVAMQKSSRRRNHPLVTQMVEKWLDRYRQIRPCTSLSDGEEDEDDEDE
Outline: as §1

[9] = molecular target: T5, YOD1 (UniProt Q5VVQ6)
T5 sequence (whole entry): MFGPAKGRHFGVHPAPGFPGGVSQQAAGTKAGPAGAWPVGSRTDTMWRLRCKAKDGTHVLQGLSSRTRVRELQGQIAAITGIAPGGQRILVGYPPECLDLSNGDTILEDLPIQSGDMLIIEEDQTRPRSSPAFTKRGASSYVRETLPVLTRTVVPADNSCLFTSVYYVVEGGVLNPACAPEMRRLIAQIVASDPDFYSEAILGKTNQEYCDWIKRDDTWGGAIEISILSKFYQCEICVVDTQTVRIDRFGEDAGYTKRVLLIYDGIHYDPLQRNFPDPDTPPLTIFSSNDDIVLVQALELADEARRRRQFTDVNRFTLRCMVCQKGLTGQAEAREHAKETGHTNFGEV
Outline: as §1

Measured: log2 ratio of Biotin-Ahx-Ub-VS probe labelling

Chain of USP9X (Q93008 whole entry, the tested form may be a part): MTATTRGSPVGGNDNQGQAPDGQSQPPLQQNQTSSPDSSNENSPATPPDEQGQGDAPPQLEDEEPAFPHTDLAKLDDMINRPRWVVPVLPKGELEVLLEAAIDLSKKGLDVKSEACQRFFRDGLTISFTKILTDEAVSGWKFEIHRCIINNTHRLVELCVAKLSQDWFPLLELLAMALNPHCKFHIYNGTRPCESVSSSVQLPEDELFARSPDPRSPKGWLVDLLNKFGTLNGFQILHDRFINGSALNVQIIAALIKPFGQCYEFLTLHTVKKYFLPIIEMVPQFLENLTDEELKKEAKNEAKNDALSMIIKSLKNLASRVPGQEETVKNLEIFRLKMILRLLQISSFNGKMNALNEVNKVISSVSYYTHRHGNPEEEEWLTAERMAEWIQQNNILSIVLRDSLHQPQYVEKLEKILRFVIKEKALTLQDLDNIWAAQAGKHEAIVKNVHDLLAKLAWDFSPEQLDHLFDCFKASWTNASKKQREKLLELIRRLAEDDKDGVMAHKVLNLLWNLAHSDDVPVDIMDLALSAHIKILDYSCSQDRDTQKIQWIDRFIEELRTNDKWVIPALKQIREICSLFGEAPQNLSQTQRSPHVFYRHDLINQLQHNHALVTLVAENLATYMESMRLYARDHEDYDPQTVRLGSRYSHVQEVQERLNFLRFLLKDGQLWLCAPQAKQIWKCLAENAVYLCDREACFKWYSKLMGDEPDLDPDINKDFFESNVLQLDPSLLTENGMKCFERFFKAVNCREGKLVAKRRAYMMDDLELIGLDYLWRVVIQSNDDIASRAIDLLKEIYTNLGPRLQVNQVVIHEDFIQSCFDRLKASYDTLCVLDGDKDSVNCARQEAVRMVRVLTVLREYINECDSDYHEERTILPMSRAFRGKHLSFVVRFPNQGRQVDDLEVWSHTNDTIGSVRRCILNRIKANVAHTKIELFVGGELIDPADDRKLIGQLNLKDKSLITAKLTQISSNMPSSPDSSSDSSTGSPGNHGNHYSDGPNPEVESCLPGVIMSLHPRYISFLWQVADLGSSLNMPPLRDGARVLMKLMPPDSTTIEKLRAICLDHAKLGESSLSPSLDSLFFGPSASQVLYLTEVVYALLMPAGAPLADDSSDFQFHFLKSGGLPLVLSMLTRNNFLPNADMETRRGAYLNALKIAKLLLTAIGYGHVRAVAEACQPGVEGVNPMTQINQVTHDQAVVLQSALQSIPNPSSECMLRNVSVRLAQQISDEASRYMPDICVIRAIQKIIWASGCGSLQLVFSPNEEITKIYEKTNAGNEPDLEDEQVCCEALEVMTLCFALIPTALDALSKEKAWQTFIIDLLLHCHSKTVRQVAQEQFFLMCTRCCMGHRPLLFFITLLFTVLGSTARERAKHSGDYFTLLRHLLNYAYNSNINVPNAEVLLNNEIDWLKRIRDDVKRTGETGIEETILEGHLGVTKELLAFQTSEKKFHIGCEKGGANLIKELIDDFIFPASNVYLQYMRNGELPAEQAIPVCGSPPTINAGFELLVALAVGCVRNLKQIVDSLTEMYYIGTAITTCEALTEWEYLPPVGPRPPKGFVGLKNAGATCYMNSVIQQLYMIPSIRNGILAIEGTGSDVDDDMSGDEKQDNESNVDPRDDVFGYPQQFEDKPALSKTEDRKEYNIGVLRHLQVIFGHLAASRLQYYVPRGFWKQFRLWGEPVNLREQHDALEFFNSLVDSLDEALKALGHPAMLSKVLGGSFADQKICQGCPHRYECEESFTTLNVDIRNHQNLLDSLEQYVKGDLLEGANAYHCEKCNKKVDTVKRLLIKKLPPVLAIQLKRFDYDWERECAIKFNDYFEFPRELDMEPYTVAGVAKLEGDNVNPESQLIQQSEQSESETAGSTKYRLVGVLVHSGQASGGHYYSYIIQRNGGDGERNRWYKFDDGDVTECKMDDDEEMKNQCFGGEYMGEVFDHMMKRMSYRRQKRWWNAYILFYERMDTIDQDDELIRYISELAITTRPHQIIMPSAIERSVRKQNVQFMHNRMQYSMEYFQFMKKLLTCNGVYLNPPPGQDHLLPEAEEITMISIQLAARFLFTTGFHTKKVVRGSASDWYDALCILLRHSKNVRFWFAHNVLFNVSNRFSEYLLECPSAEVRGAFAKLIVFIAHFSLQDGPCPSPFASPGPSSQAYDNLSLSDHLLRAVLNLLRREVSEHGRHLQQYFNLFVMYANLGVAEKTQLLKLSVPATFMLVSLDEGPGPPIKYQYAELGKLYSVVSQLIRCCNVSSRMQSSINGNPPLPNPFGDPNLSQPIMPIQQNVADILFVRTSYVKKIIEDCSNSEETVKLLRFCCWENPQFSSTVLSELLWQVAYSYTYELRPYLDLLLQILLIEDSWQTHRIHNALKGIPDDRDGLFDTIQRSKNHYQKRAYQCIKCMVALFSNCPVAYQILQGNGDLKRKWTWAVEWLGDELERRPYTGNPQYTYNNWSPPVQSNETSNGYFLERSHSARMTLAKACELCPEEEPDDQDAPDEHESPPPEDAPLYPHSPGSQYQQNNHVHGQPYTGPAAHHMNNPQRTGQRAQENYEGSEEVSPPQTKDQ
Chain of UniProt O00507 (O00507 whole entry): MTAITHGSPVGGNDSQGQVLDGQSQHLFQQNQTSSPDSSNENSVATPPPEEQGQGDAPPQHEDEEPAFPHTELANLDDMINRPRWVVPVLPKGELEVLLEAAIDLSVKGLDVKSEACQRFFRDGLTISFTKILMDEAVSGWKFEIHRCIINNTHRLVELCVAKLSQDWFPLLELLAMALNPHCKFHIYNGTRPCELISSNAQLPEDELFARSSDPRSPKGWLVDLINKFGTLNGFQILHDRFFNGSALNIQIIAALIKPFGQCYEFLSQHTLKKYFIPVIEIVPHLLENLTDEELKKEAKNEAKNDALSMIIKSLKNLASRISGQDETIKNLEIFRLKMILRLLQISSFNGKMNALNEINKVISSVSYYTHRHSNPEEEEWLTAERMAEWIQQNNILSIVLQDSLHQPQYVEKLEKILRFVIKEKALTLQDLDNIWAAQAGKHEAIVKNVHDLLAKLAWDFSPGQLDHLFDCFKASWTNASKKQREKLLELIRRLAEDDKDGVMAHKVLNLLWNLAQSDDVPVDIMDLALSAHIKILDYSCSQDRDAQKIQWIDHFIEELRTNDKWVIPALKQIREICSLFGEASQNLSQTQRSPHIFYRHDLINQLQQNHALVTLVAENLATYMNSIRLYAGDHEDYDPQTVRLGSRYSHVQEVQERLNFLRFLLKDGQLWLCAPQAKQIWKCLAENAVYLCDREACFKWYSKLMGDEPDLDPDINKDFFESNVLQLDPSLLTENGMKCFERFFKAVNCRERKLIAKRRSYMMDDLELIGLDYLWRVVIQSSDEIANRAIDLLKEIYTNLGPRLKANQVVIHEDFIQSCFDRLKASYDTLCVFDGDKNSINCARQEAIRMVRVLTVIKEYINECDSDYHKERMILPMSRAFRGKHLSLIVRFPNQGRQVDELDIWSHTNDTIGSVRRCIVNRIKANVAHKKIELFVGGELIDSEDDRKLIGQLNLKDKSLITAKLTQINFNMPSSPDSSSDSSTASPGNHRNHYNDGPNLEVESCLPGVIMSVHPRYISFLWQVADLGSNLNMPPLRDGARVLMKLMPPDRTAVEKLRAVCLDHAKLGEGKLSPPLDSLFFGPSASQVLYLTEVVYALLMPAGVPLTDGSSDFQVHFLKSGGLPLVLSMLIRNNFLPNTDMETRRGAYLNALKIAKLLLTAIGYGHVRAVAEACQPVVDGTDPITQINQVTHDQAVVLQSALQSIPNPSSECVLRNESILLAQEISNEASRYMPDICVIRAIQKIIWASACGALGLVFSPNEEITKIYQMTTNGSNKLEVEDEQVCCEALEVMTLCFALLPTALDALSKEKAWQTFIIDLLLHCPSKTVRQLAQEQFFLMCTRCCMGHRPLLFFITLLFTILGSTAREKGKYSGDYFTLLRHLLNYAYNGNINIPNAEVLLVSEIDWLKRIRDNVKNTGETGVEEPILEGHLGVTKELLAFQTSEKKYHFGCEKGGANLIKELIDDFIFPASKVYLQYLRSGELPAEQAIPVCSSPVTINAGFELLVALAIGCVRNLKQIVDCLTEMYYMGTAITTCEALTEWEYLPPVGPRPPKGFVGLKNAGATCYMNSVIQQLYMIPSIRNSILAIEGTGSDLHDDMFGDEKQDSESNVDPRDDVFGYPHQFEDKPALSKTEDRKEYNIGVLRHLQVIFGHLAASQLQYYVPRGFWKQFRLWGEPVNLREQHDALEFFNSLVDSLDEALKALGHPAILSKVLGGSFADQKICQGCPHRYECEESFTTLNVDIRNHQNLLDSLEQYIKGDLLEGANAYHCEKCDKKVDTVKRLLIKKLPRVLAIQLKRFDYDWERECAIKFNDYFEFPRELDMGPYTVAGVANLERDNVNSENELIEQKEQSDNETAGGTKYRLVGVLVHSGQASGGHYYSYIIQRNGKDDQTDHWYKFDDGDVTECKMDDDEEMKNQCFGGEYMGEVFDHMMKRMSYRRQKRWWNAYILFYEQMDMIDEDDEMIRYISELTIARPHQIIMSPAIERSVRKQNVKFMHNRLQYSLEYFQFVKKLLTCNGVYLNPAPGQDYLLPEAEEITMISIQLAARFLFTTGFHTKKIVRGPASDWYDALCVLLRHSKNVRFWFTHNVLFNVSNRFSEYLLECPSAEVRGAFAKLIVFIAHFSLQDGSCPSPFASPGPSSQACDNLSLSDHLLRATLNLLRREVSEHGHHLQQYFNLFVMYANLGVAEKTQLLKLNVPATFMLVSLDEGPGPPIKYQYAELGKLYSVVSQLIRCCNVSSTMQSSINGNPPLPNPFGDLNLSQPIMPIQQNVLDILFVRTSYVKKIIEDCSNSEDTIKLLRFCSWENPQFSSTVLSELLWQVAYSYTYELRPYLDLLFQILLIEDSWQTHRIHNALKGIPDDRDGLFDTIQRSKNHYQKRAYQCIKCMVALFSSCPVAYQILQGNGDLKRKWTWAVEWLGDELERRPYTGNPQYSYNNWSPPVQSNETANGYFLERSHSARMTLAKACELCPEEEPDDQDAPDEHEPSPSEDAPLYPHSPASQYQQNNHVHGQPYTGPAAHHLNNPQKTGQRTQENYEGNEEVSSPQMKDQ

O=C(CCl)N1CCC(S(=O)(=O)c2ccc(F)cc2)CC1
inactive: [1] -0.118 | [2] 0.043 | [3] 0.0377 | [4] -0.0572 | [5] -0.0766 | [6] -0.856 | [7] -0.104 | [8] -0.887 | [9] 0.119
